A selection: hits, their analogues and other compounds. The true share with any hit is near 4%.
TROY NFkB inh: TROY signaling inhibition. Q293 LMP1-TROYcd NF-kB luciferase reporter, 4 h. inhibition, % at 10 µM. 360,000 compounds, 0.98% hits;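 active means compounds whose plate-normalised and pattern-corrected inhibition of the luciferase reporter signal at the single screening dose is 50% or more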
Peg3 prom inh: Peg3 promoter activity inhibition; HeLa PEG-Prom luciferase reporter, luminescence, overnight; inhibition, % at 20 µM; 360,000 compounds, 1.7% hits; AID 588405;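 active means inhibition of at least 50% at 20 µM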
CF NFkB block: blocks PAF-induced NF-kB reporter in cystic fibrosis cells. KKLEB NF-kB-GFP reporter, GFP fluorescence overnight. inhibition, % at 5 µM. 360,000 compounds, 0.86% hits. AID 588850;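 active means at least 50% inhibition at 5 µM, scaled per plate between neutral and stimulator controls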;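 further: PAF is a Pseudomonas aeruginosa culture filtrate used as stimulus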
KKLEB tox: reduces viability of KKLEB cystic fibrosis airway cells. KKLEB CF airway cells viability, ATPlite luminescence, overnight; stronger effect = lower value; cells stimulated with P. aeruginosa culture filtrate. 360,000 compounds, 0.36% hits. activity change (cytotoxicity), % at 5 µM;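 active means corrected activity change at or below -50% at 5 µM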
HIF-2a inh: HIF-2a inhibition | 786-0 RCC cells HIF-2a reporter, luciferase luminescence, overnight | inhibition, % at 18.8 µM | 360,000 compounds, 0.72% hits;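 active means inhibition of the luminescence signal of 40% or more relative to plate controls, in a single-dose primary screen at 18.75 µM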
TWEAK-Fn14 inh: blocks TWEAK-Fn14 interaction in a reporter cell assay. TWEAK-stimulated Fn14 reporter cells, luciferase luminescence, 8 h. inhibition, % at 10 µM. 360,000 compounds, 2% hits; in the data active means inhibition above about 50%
Mdm2-MdmX confirm: confirmation of inhibitors of human Mdm2/MdmX interaction, set 2; shares compounds with HIF-2a inh; SaOS-2 split-luciferase Mdm2/MdmX complementation, luminescence; inhibition, % at 8 µM; 740 compounds, 99% hits;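 active means mean inhibition of the luminescence signal across two replicates at or above 26 percent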
Target sequence (O15151 whole entry, looked up): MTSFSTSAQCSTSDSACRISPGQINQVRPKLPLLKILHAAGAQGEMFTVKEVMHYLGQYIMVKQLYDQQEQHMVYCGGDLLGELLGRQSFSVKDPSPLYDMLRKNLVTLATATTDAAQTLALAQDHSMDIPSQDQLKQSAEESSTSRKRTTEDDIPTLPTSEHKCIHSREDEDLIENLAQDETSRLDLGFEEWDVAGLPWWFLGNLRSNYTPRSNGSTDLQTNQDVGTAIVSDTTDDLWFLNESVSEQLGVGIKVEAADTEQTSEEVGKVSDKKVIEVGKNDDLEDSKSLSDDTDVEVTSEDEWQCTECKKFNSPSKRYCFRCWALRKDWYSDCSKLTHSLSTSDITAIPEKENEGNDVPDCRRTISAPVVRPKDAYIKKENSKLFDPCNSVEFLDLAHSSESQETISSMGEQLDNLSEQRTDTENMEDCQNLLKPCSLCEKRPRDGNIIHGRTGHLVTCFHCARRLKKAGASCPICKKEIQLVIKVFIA
Target sequence (Q00987 whole entry, looked up): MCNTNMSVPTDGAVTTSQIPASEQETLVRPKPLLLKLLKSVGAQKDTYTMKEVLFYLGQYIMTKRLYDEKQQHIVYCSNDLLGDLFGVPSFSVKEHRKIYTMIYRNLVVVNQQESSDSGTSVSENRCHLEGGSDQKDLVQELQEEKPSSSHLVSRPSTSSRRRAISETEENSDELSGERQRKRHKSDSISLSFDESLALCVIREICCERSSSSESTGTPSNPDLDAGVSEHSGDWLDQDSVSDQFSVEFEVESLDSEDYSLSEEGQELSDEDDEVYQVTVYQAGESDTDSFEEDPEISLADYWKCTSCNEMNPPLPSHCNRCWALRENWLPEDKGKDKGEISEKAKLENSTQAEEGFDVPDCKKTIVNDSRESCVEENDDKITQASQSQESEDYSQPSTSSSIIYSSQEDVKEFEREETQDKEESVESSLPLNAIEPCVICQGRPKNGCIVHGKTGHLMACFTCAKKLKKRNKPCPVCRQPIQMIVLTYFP
HIF-2a conf: confirmation of HIF-2a inhibitors; shares compounds with HIF-2a inh; 786-0 RCC cells, HIF-2a luciferase reporter luminescence, overnight; inhibition, % at 18.8 µM; 1,800 compounds, 56% hits; AID 651580;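 active means mean inhibition across four replicates of at least 40 percent at the single tested concentration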
HIF-1a counter: counter-screen for HIF-2a inhibitors: HIF-1a inhibition in MiaPaCa-2 cells; shares compounds with HIF-2a inh; MiaPaCa-2 HIF-1a luciferase reporter, desferoxamine, overnight; inhibition, % at 18.8 µM; 1,800 compounds, 72% hits; AID 651589;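 active means mean inhibition of the reporter signal across four replicates at the single tested dose of 50% or more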
Numbers stand for hits; – = inactive; · = no result given.

SMILES	TROY NFkB inh	Peg3 prom inh	CF NFkB block	KKLEB tox	HIF-2a inh	TWEAK-Fn14 inh	HIF-2a conf	HIF-1a counter	others
Cc1ccc(C(=O)c2cccc(N)c2)cc1C	–	–	–	–	84	52	93	56
CC(C)C(=O)N1CCCC1(C)C(=O)Nc1ccc(-n2cccc2)cc1 (stereo not given)	–	–	–	–	–	–	·	·
COc1ccc(C(=O)N2CCN(c3ccccc3Cl)CC2)cc1S(=O)(=O)NC1CC1	–	–	–	–	–	–	·	·
CCC(CO)Oc1cc(NCc2ccc(Cl)cc2)c2ncn(C(C)C)c2c1 (stereo not given)	–	–	–	–	–	–	·	·
CCCCC(=NCCc1c(C)[nH]c2ccc(OC)cc12)C1=C(O)CC(c2ccccc2)CC1=O (stereo not given)	–	–	–	–	41	–	–	65
O=C(Nc1ccc(Cl)cc1)c1cc2c(cc1O)[nH]c1ccccc12	55	54	67	-63	–	82	·	·	Mdm2-MdmX confirm=102
CN(C)c1ccc(-n2cccc2/C=C/[N+](=O)[O-])cc1	–	94	–	–	91	60	89	106
Cc1ccc(CNC(=O)COC(=O)CCCOc2ccc(Cl)cc2Cl)cc1	–	–	–	–	62	–	70	57
CSc1ccccc1NC(=O)CN1CCN(S(=O)(=O)c2ccccc2[N+](=O)[O-])CC1	–	–	–	–	–	–	·	·
O=c1oc2cc(O)c(Cl)cc2c2ccccc12	–	–	–	–	–	–	·	·
O=C(NCCc1ccccc1)C1CCCN(c2cnccn2)C1 (stereo not given)	–	–	–	–	–	–	·	·
O=S1(=O)CC(N2CC=CC2)CN1Cc1cn(Cc2ccc(Cl)cc2)nn1 (stereo not given)	–	·	·	·	–	–	·	·
Cc1ccccc1-c1n[nH]nc1C1=CC(=O)C[C@H](c2ccc(F)cc2)C1	–	–	–	–	–	–	·	·
O=C1C=CC(O)(c2cc(=O)c3c(O)cc(O)cc3o2)C=C1	–	84	75	-52	94	92	92	103
CC[C@@H](NC(=O)[C@H](Cc1ccccc1)NC(=O)CC[C@H]1O[C@@H](n2ccc(=O)[nH]c2=O)[C@H](O)[C@@H]1O)c1ccccc1	–	–	–	–	–	–	·	·
Cc1ccoc1C(=O)Nc1ccc(CC(=O)O)cc1	–	–	–	–	88	76	94	51
O=S(=O)(/C=C/C=C/S(=O)(=O)c1ccccc1)c1ccccc1	–	100	92	–	95	93	96	105
CCOc1ccc2nc(C)cc(Nc3ccc4c(c3)OCCO4)c2c1	–	88	–	–	45	–	–	–
COC(=O)c1ccc(COc2ccccc2/C=C(\C#N)C(=O)Nc2c(C)cccc2C)cc1	–	62	–	–	46	61	45	82
O=S(=O)(Nc1ccccc1N1CCOCC1)c1ccc(Cl)cc1	–	–	–	–	–	–	·	·
COc1ccccc1CCC(=O)N1CCN(S(=O)(=O)c2cccc(F)c2)CC1	–	–	–	–	–	–	·	·
O=C(Cc1cccc2ccccc12)Nc1ccc(-c2cc3ccccc3oc2=O)cc1	58	–	–	–	53	–	68	52
CC(=O)Nc1ccc(CN(C)c2c(C)nc3ccc(C(=O)N4CCN(C(=O)c5ccco5)CC4)cn23)cc1	–	–	–	–	–	–	·	·
CCc1ccc(-c2nnn(CCC(=O)OC)n2)cc1	–	–	–	–	87	–	94	70
Cc1[nH]c(=O)c(C(=O)/C=C/c2ccccc2F)c2c1CCCC2	50	110	91	–	90	89	92	100	Mdm2-MdmX confirm=103
SMILES	TROY NFkB inh	Peg3 prom inh	CF NFkB block	KKLEB tox	HIF-2a inh	TWEAK-Fn14 inh	HIF-2a conf	HIF-1a counter	others
CCCCN(C(=O)c1cc2c(s1)CCC2)c1c(N)n(CCCC)c(=O)[nH]c1=O	–	–	–	–	–	–	·	·
CC1CC(C)CN(C(=O)C(Cc2ccccc2)NC(=O)c2ccccc2)C1 (stereo not given)	–	–	–	–	–	–	·	·
N#Cc1cccc(C=C(C(=O)c2ccccc2)c2ccccc2)c1	–	·	·	·	41	64	–	–
O=C(CCl)N(C1CCCC1)C1CCS(=O)(=O)C1 (stereo not given)	–	–	–	–	–	–	·	·	Mdm2-MdmX confirm=102
COc1ccc2c(c1)C1(Nc3ccccc3-c3nc4ccccc4n31)C(=O)N2C (stereo not given)	–	–	–	–	–	–	·	·	Mdm2-MdmX confirm=94
CCCn1nc([N+](=O)[O-])c(C(C#N)c2nc3ccccc3s2)c(Cl)c1=O (stereo not given)	–	–	–	-55	52	77	·	·	Mdm2-MdmX confirm=100
Cc1nc(N)c(CC(Br)CBr)c(Cl)n1 (stereo not given)	–	–	–	–	–	–	·	·
O=C(NC1CCN(Cc2ccccc2)CC1)c1ccc2c(c1)[nH]c(=O)n2Cc1ccc(F)cc1	–	–	–	–	48	–	–	–
COc1ccc(C(=O)OC(C)CN2CCOCC2)cc1OC (stereo not given)	–	–	–	–	–	–	·	·
O=C1CSC(=S)N1N=Cc1ccc(Cl)s1	–	–	–	–	–	–	·	·
CCOc1ccc(CCN2C(=O)C(=O)N([C@@H](Cc3ccccc3)CN3CCC[C@H]3CN3C(=O)C(=O)NC[C@@H]3Cc3ccccc3)C[C@@H]2CC(C)C)cc1	–	·	·	·	48	–	–	103
COC(=O)[C@@]1(C)[C@H]2C(=O)N(Cc3ccccc3)C(=O)[C@H]2[C@H]2CN=C(SCc3ccc(Cl)cc3)N21	–	–	–	–	–	–	·	·	Mdm2-MdmX confirm=103
COc1ccc2c(c1)/C(=C\c1cccc(/C=C3/C(=O)Nc4ccc(OC)cc43)n1)C(=O)N2	–	107	83	–	90	100	98	107
COc1ccc(C[C@H]2CN3C(=NC[C@@H]3Cc3ccc(O)cc3)N2CCNC(=O)c2ccc(C)c(Br)c2)cc1	–	–	–	–	–	–	·	·
O=S1(=O)Nc2c(ccc3cccnc23)-c2ccccc21	71	111	52	–	–	105	·	·	Mdm2-MdmX confirm=103
CCCCc1ccc(NC(=O)CSc2nc(=O)n(CCN(C)C)c3c2CCC3)cc1	–	–	–	–	–	–	·	·
CC(C)c1nc2cc(C(=O)N(C)Cc3ccc(F)cc3)ccc2o1	–	–	–	–	–	–	·	·
O=[N+]([O-])c1ccc(O)c(-c2cc(C(F)(F)F)nc(-c3ccccc3)n2)c1	–	79	72	-65	–	75	·	·	Mdm2-MdmX confirm=102
